High-throughput results deposited in PubChem by The Scripps Research Institute Molecular Screening Center.
Rows were chosen to be rich in hits. Some 2.6% of all compounds tested hit in one or more screens of this group.
Nox1 inh = inhibitors of human NADPH oxidase 1 (Nox1); AID 1792, 2009; Q9Y5S8; 0.81% of 16,000 active; inhibition, % at 6.7 µM; HT29 cells, luminol chemiluminescence ROS
Target sequence (Q9Y5S8 whole entry, looked up): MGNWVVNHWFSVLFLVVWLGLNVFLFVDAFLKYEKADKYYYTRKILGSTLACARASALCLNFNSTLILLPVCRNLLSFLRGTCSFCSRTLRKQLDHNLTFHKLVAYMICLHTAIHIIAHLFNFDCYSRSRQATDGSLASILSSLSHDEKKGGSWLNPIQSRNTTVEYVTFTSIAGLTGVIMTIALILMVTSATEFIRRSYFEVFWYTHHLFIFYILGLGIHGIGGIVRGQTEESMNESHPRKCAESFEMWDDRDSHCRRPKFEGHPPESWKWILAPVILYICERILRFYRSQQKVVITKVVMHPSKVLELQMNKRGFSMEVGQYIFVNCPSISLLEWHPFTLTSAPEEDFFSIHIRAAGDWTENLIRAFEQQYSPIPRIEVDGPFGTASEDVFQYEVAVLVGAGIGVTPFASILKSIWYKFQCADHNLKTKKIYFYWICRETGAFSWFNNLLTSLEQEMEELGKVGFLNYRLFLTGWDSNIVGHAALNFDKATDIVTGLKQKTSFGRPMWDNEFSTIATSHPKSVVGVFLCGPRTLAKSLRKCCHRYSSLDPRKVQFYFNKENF
KOR antag MB = antagonists of human kappa opioid receptor OPRK1, Maybridge library; OPRK1 cells, antagonist mode, fluorescence readout; Kappa-type opioid receptor (Homo sapiens), P41145; inhibition, % at 9 µM; 0.4% of 16,000 active; in the data active = inhibition above about 50%
luminol inh ctr = counter-screen for Nox1 inhibitors: inhibitors of luminol chemiluminescence; inhibition, % at 6.7 µM; 0.4% of 16,000 active; AID 1823, 2009; HRP/luminol/H2O2 chemiluminescence counterscreen; also: reference of the scale not given here
PME-1 Maybr inh = inhibitors of human PME-1 in Maybridge library; inhibition, % at 9 µM; 0.5% of 16,000 active; recombinant PME-1, FP-Rh probe fluorescence polarization; in the data active = inhibition above about 30%
TLR4-MyD88 inh = inhibitors of human TLR4-MyD88 binding; Cell-based TLR4-MyD88 binding inhibition assay; Toll-like receptor 4 (Homo sapiens), O00206; inhibition, % at 10 µM; 0.06% of 16,000 active; in the data active = inhibition above about 45%
NOTCH ag = agonists of NOTCH signaling | NOTCH signaling luciferase reporter cells, luminescence | activation, % at 2.5 µM | 0.4% of 15,000 active | AID 434982, 2010; in the data active = activation above about 2.2%
An asterisk follows results filed as active; nt = no result shown. Rule as the data show it, unless noted: active = inhibition above about 75%; inactive = the rest.

SMILES	Nox1 inh	KOR antag MB	luminol inh ctr	PME-1 Maybr inh	TLR4-MyD88 inh	NOTCH ag
Cc1nn(-c2ccccc2)nc1CNC(=O)C1=Cc2ccccc2OC1	-4	4	-2	-6	3	2.3*
CN(NC=C(C#N)C#N)c1ccccc1[N+](=O)[O-]	104*	0	-5	6	2	0
Cn1cc(-c2ccccc2)c(=O)o1	-14	-5	-3	3	-4	0
O=c1c(C=Nc2ccccc2)c(Nc2ccccc2)[nH]n1-c1ccccc1	1	32	-16	84*	1	0
CC(=O)Oc1ccc(OC(C)=O)c2c1[C@@H]1C=C[C@H]2CC1	81*	-5	-1	2	2	-1
N#CCS(=O)(=O)Cc1ccc(F)cc1	22	18	-4	7	nt	-1
CC1CN(c2ccc(NC(=S)NN)cc2)CC(C)O1 (centres undefined)	102*	15	1	2	-6	0
CCN(CC)c1ccc(NC(=O)c2c(F)cccc2F)c(N(CC)CC)n1	94*	3	4	6	-6	0
CCOC(=O)C1CCN(c2ccccc2CN2CCN(c3ccccc3OCC)CC2)CC1	-45	-1	4	2	5	-1
O=[N+]([O-])c1cnc(Sc2n[nH]c(-c3cccs3)n2)s1	47	16	-3	7	-13	-1
O=C1CS/C(=C\C(=O)N2CCOCC2)N1	-6	-4	78*	3	0	nt
c1ccc(-c2cc3ncnc(NCc4ccc5c(c4)OCO5)c3s2)cc1	17	61*	0	5	-2	0
O=[N+]([O-])c1cc(Br)cnc1Sc1n[nH]c(-c2ccccc2)n1	35	22	99*	4	-6	0
O=C(N/N=C/c1ccc(O)cc1)N/N=C/c1ccc(O)cc1	96*	6	-61	0	-11	0
Cc1nc(C(F)(F)F)ccc1C(=O)NNC(=O)c1cccs1	-7	-8	4	-3	4	0
Cc1cc(C(=O)NN)ccc1[N+](=O)[O-]	22	23	7	5	0	0
Cc1cc(=O)n(CCO)c(=O)[nH]1	14	6	-4	2	1	0
O=[N+]([O-])c1ccc(-c2ccc(/C=N/NC(=S)Nc3cccc(F)c3)o2)cc1	45	152*	9	-7	9	0
Cc1nn(C(=O)Nc2ccccc2)c(C)c1Oc1ccc(Cl)cc1	-71	-5	-3	-19	11	1
CSc1cccc(NC(=S)Nc2cccc(SC)c2)c1	-26	6	-10	6	1	2.5*
CCOC(=O)Cc1c(C)[nH]n(-c2ccccc2)c1=O	44	24	2	0	7	0
S=c1[nH]cc(-c2ccc(Br)cc2)[nH]1	98*	6	-3	10	-1	0
Nc1ccccc1Sc1ccc(-c2cnc3ccccc3n2)cc1[N+](=O)[O-]	9	15	98*	4	-6	0
CCn1c(=S)[nH]c2sc(C)c(C)c2c1=O	-14	-39	90*	12	6	0
COc1ccc(N(C)CC(=O)O)c(C(=O)O)c1	97*	18	-4	5	1	0
SMILES	Nox1 inh	KOR antag MB	luminol inh ctr	PME-1 Maybr inh	TLR4-MyD88 inh	NOTCH ag
Cc1nc(-c2nc(-c3ccc(Cl)s3)cs2)cs1	-33	-4	-1	2	5	0
Cc1nn(C(=O)c2ccccc2)c(C)c1Oc1ccc(Cl)cc1	-41	-8	-1	1	12	3.9*
CS(=O)(=N/C=C(\C#N)C(=O)C1CC1)c1ccc(Oc2cccc(F)c2C#N)cc1 (centres undefined)	-26	7	-2	1	nt	-1
Nc1ccccc1Sc1ccc(Cl)cc1[N+](=O)[O-]	-32	16	3	4	-4	-1
Clc1ccc(-n2nnc(/C=C/C=C/N3CCOCC3)n2)cc1	-29	8	2	-20	-4	-1
Cn1c(=O)c2cc3cc(Cl)ccc3nc2c2c(=O)n(-c3ccccc3)c(=O)n(-c3ccccc3)c21	-15	70*	-3	-17	1	-1
O=C1c2cccc3c([N+](=O)[O-])ccc(c23)C(=O)N1NCCO	-8	41	-1	18	24	-1
O=C(CCN1CCC(c2ccc(Cl)s2)=N1)c1ccc(Cl)s1	-37	-6	-2	-1	3	3.4*
COc1ccc(CCNC(=O)/C(C#N)=C/c2ccc[nH]2)cc1OC	6	-13	-3	3	0	0
COc1ccccc1NC(=O)NCCN1CCN(Cc2ccccc2)CC1	60	80*	3	8	4	-1
O=C(Nc1ccc(Cl)cc1Cl)c1cc([N+](=O)[O-])cc2c1-c1ccc([N+](=O)[O-])cc1C2=O	101*	53*	-2	1	-4	0
Cn1nc(-c2ccccc2)cc1NC(=O)c1sc2ccccc2c1Cl	6	-16	-6	-11	-1	-2
CN(C)c1ccc(NC(=O)Nc2ccc(OCc3ccccc3)cc2)cc1	107*	14	-4	2	-4	0
O=C(NNc1ccc(OC(F)(F)F)cc1)C1CCCCC1	46	-19	19	5	-10	0
O=c1[nH]c2ccsc2c(=O)n1CCO	84*	7	13	3	5	-1
O=C1/C(=C/c2cccs2)SC(=S)N1/N=C/c1ccc(Cl)cc1Cl	-33	-3	-3	-1	-1	0
COC(=O)c1cnc(NNC(=O)C(Cl)Cl)nc1C(F)(F)F	39	23	43	7	2	1
Clc1ccc2nc3c(nc2c1)Nc1ccccc1S3	20	90*	2	9	43	nt
CC(Oc1ccccc1-c1ccccc1)c1n[nH]c(=S)n1C (centres undefined)	-49	-7	94*	1	-7	nt
O=C(COc1ccc(C2SCCS2)cc1)Nc1cc(Cl)cc(Cl)c1	2	20	3	124*	-2	0
N#CC(C#N)=C1c2cc(S(N)(=O)=O)cc([N+](=O)[O-])c2-c2c1cc(S(N)(=O)=O)cc2[N+](=O)[O-]	34	5	8	73*	-21	0
O=C(O)c1cc([N+](=O)[O-])ccc1Oc1cncc(Cl)c1	-62	0	3	-1	7	0
N#Cc1ccc(N2CCCN(S(=O)(=O)c3cccs3)CC2)nc1	14	-5	-4	12	-9	0
NC(=O)c1ccc(-c2ccc(Cl)cc2)s1	5	9	-1	2	1	0
O=[N+]([O-])c1cc(Br)c(Oc2cncc(Cl)c2)cc1Oc1cncc(Cl)c1	55	-10	2	52*	1	0
O=[N+]([O-])c1cccc(Cl)c1Oc1ccc(S(=O)(=O)N2CCOCC2)cc1	0	1	-2	33*	4	-1
CC1CN(c2ccc(NC(=S)NCc3ccco3)cc2)CC(C)O1 (centres undefined)	69	0	-36	3	-19	1
CCOC(=O)C1CCN(Cc2cccc(NC(=O)c3ccco3)c2)CC1	-85	56*	0	3	1	0
NN=C1c2ccccc2-c2ccccc21	-24	-1	-2	1	-1	0
CCOC(=O)CSc1c(C)[nH]c2ccccc12	-6	16	-1	7	-13	0
